Screening data as filed in PubChem.
An excerpt weighted towards active compounds, which were near 18% of everything screened.
DT40 TDP1 no CPT – qHTS for Inhibitors of human tyrosyl-DNA phosphodiesterase 1 (TDP1): qHTS in cells in absence of CPT | Potency, µM (series often up to 46.2 µM), without a hit: at the top dose activity change, negative = growth inhibition, actives largely listed as inhibitors | 15% of 420,000 active | DT40 Tdp1-/- hTDP1 cells, no CPT, ATP luminescence, 48 h; also: potency is read from the fitted curve at half-maximal effect; nearly all actives have a fitted effect of over 55% in size
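Stably hTDP1-transfected Tdp1-null chicken DT40 cells were treated with library compounds minus camptothecin and grown for at least 48 hr at 37 °C, after which cellular ATP was quantified by luminescence.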
LDHA inh – inhibitors of human lactate dehydrogenase A | activity change, % (values are at about 110 or 230 µM) | 0.15% of 480,000 active | purified LDHA, NADH/diaphorase-resazurin fluorescence; stronger effect = lower value; in the data active = activity change below about -30%; inconclusive = mostly about -25% to -30%;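 also: plate controls were DMSO wells for no effect and wells without enzyme for full effect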
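Resorufin fluorescence (ex540/em590), read at 0 and 20 min after diaphorase/resazurin addition, reports the NADH left after a 5 min room-temperature reaction of 2 nM human LDH5 with 0.06 mM NADH and 0.2 mM pyruvate.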
Gal4-VP16 FLuc – counter-screen for ROR gamma inhibitors: Gal4-VP16 reporter; Drosophila S2 Gal4-VP16 UAS-luciferase, luminescence, 20 h; Potency, µM (series often up to 53.6 µM), without a hit: at the top dose activity, negative = inhibition, most hits filed as inhibitors; 3.5% of 310,000 active;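 also: Gal4-VP16 expression switched on by copper sulfate through the metallothionein promoter; potency is read from the fitted curve at half-maximal effect; nearly all actives have a fitted effect of over 50% in size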
IL-1B inflam inh – blocks inflammasome-driven IL-1 beta release; THP-1 LPS/ATP IL-1B secretion, AlphaLISA, 16 h; stronger effect = lower value; activity change, % at 57.5 µM; 4.7% of 360,000 active; AID 743279; in the data active = activity change below about -50%; inconclusive = mostly about -30% to -49%
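Secreted IL-1B measured by AlphaLISA bead assay after 16 h compound exposure of THP-1 cells; compounds (final up to 57.5 uM) added 1 h before LPS (250 ng/mL) and ATP (1.25 mM) stimulation; lower signal means less secretion.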
TDP1 cell CPT – growth inhibition of DT40 Tdp1-/-;hTDP1 cells with camptothecin (screen for TDP1 inhibitors) | chicken DT40 Tdp1-/-;hTDP1 cells + 20 nM CPT, ATP luminescence, 48 h | Potency, µM (highest dose often 46.2 µM), without a hit: at the top dose activity change, negative = growth inhibition, usual class: inhibitors | 12% of 420,000 active; also: potency is read from the fitted curve at half-maximal effect; nearly all actives have a fitted effect of over 55% in size
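Chicken DT40 Tdp1-/- cells stably complemented with human TDP1 were seeded at 400 cells/well in medium containing 20 nM camptothecin, exposed to pin-transferred compounds, and grown at 37 °C for at least 48 hr. Viability was read as ATP luminescence.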
RORgamma inh – ROR gamma (mouse) transcription inhibition; P51450; Drosophila S2 Gal4-RORgamma UAS-luciferase reporter, 20 h; Potency, µM (titrated, usually from 53.6 µM), inactives show at the top dose activity change, negative = inhibition, actives largely listed as inhibitors; 5.4% of 310,000 active; AID 2551; also: potency is read from the fitted curve at half-maximal effect; nearly all actives have a fitted effect of over 60% in size
Target sequence (P51450 whole entry, looked up, the tested form may be a part): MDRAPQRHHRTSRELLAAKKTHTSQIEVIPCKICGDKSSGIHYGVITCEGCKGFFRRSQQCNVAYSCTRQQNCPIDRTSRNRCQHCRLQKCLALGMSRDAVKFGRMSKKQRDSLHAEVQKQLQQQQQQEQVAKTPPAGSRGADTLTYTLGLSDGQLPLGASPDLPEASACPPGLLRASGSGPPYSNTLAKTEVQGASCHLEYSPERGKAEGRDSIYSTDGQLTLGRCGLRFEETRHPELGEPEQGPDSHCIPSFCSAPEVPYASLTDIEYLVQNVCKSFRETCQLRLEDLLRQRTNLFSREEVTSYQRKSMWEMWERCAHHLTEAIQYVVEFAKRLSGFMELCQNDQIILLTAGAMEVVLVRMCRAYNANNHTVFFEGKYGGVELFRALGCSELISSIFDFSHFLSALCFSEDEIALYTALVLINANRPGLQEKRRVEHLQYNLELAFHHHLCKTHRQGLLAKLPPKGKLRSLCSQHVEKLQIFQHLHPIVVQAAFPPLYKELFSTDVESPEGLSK
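Schneider cells (Drosophila), stable Gal4 DBD–ROR gamma + UAS-luc; 1 hr cmpd preincubation; Cu2+ induction 700 uM final; 20 hr ambient; luminescence.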
* = called active by the depositor; ? = inconclusive; . = not tested or not shown; [ ] = dose if it differs, or a comment. Unless noted, calls follow the shape of the dose curve; as a rule, active = well fitted curve in the direction sought with a large enough effect; inconclusive = small, poorly fitted or top-dose-only effect, or another doubt; inactive = no such curve, though single readings can be large; an effect the other way counts as inactive or inconclusive. Unless noted, % is scaled to controls: 0 for no effect and ±100 for the full control effect.

SMILES	DT40 TDP1 no CPT	LDHA inh	Gal4-VP16 FLuc	IL-1B inflam inh	TDP1 cell CPT	RORgamma inh
OC(c1ccc2c(c1)OCO2)c1ncc(-c2cccc(C(F)(F)F)c2)[nH]1 (stereo not drawn)	8.2µM*	-3	.	?	-35%	.
Cc1ccc(C(=O)N/N=C/c2ccc(-c3ccc(Br)cc3[N+](=O)[O-])o2)o1	?	14	?	-85*	?	?
Cc1cc(C)cc(NS(=O)(=O)c2ccc(N3CCCCS3(=O)=O)cc2)c1	15µM*	-5	.	.	12µM*	.
O=C(c1ccc(F)cc1)N1CCN(Cc2ccccc2)CC1	1%	-3	-5%	-22	-9%	6%
CSCC(=O)N1CCCC(CNC(=O)c2ccc(-c3ccccc3)cc2)C1 (stereo not drawn)	23µM*	-1	-5%	-8	23µM*	19%
COc1ccc(-c2nc(CSCC(=O)NCc3cccnc3)c(C)o2)cc1OC	.	2	.	.	.	.
CCc1ccc(CNC(=O)COc2cc(=O)n(CC)c3ccccc23)cc1	26µM*	-3	.	.	?	.
CC(C)CC1NC(=O)c2cc3ccccc3cc2-n2c1nc1cc(Cl)ccc1c2=O (stereo not drawn)	18µM*	6	.	73	?	.
Cc1ccc(SCCNC(=S)Nc2cc(C)cc(C)c2)cc1	?	-2	7.9µM*	-3	?	5µM*
COCCCn1c(=S)[nH]c2ncccc2c1=O	3%	-8	-25%	8	-10%	11µM*
CCCOc1ccccc1C(N)C(=O)OCC (stereo not drawn)	.	0	.	.	.	.
CC(C)c1ccc(NC(=S)Nc2cccc3ccccc23)cc1	16µM*	4	7.1µM*	-8	18µM*	3.5µM*
Cc1cc(C)c2sc(N(CCN(C)C)C(=O)c3c(F)cccc3F)nc2c1	?	-8	?	-71*	-29%	10%
Cc1nn(-c2ccccc2)c(C)c1/C=N/NC(=O)c1ccccc1O	-12%	-7	?	-21	0%	?
CCOC(=O)Cc1csc(NC(=O)c2c(O)c3ccccc3n(CC(C)C)c2=O)n1	-2%	-1	-6%	8	-6%	-26%
CC(C)C1NC(=O)N(Cc2cc(F)cc3cccnc23)C1=O (stereo not drawn)	.	0	.	.	.	.
COc1cc(OC)c(N(C)S(=O)(=O)c2cccc(C(=O)OCC(=O)N(C)Cc3ccccc3)c2)cc1Cl	23µM*	-12	.	0	16µM*	.
O=C(N/N=C/c1ccc(N2CCOCC2)cc1)c1ccc(O)cc1	?	0	?	9	?	4.5µM*
COc1cc(S(=O)(=O)Nc2ccc(C)cc2)ccc1N=Cc1c(C)c(C#N)c(=O)n(C)c1O	13µM*	-1	8%	1	?	11%
Nn1c(SCC(=O)NCCc2ccc(Cl)cc2)nnc1-c1ccco1	.	2	.	.	.	.
CCOc1ccc(CN(CC)C(=O)Cc2c[nH]c3ccccc23)cc1OC	15µM*	4	-9%	0	?	33%
Cc1ccc2[nH]c(C)c(CC(=O)NCc3ccco3)c2c1	.	16	.	.	.	.
Cc1ccnc(NC(=O)COc2ccc3c(=O)c(Oc4ccccc4)c(C)oc3c2)c1	.	-6	.	.	.	.
O=S1(=O)CCN(Cc2ccccn2)CC1	5%	-1	0%	-1	2%	2%
NC(=O)c1ccccc1NC(=O)c1cc(=O)c2ccccc2o1	.	11	.	.	.	.
SMILES	DT40 TDP1 no CPT	LDHA inh	Gal4-VP16 FLuc	IL-1B inflam inh	TDP1 cell CPT	RORgamma inh
C[C@]12c3[nH]c4ccccc4c3CCN1C(=O)C(CC(=O)NCc1cccc(C(F)(F)F)c1)C[C@@H]2C(=O)N1CCOCC1 (stereo partly drawn)	?	3	.	?	?	.
COCC(=O)N1CCN(Cc2nnc(C)o2)CC1	.	6	.	.	.	.
COc1ccc(C2CC(=O)Oc3c2c(=O)[nH]c2ccccc32)cc1OC (stereo not drawn)	.	13	.	.	.	.
O=C(CCc1ccccc1)NC1(Cc2ccccc2)CCN(CCc2cccs2)C1=O (stereo not drawn)	?	-13	.	?	?	.
N=C1C(c2nc(-c3ccc(Cl)cc3)cs2)=C(O)CN1CCCN1CCOCC1	26µM*	-3	-4%	?	26µM*	?
CC(C)(C)OC(=O)N1CCC[C@H]1c1nnc(SCc2ccc(Cl)cc2)o1	21µM*	-3	-1%	?	?	23%
Cc1ccc(C)c(S(=O)(=O)Nc2ccccc2C(=O)Nc2cc(C)on2)c1	?	1	-9%	34	16µM*	-36%
Cc1ccc(S(=O)(=O)N(CC(=O)NCCc2ccc(Cl)cc2)c2ccccc2C)cc1	13µM*	-3	.	.	18µM*	.
CCOC(=O)C1CCCN(C(=O)Cn2cnc3sc(C)c(S(=O)(=O)N4CCOCC4)c3c2=O)C1 (stereo not drawn)	-9%	-9	0%	-53*	0%	0%
CCNC(=S)Nc1cccc(F)c1C	-10%	1	-24%	5	-1%	13µM*
Cc1cccc(N2CCN(C(=O)Cn3cnc4c3c(=O)n(C)c(=O)n4C)CC2)c1C	18µM*	-5	2%	34	23µM*	-8%
COc1ccc(N2CCN(C(CNC(=O)C(=O)NCCc3c[nH]c4ccccc34)c3ccco3)CC2)cc1 (stereo not drawn)	?	-1	-15%	-52*	-16%	29%
Clc1cccc(Nc2nc(-c3ccncc3)cs2)c1	?	-2	-6%	-61*	?	0%
CCOC(=O)c1c(C)c2ccccc2n2cc(CN3CCOCC3)c(C#N)c12	.	13	.	.	.	.
Cc1onc(-c2c(F)cccc2Cl)c1C(=O)NC(=S)NC1CCSC1=O (stereo not drawn)	11%	-6	7.1µM*	-7	17%	7.1µM*
Cc1ccc(S(=O)(=O)Nc2cccc(C(=O)NCc3cccnc3)c2)cc1F	4.6µM*	-2	.	16	?	.
Cc1cc(=O)oc2cc(OCCOC(C)C)ccc12	.	2	.	.	.	.
CCC(CC)c1nnc(NC(=O)CCc2c(C)nc(C)[nH]c2=O)s1	.	0	.	.	.	.
CCN1CCN(c2c(S(=O)(=O)c3ccc(C)c(C)c3)cnc3cc(OC)c(OC)cc23)CC1	?	-6	.	.	15µM*	.
